Where “and” joins values, the source holds several entries; their conditions need not be identical. Identical values can stand only once. Records with an inconclusive call do not appear. Values without a mark were called inactive. Calls of active or inactive are those of the source. The call rests on the fitted dose curve.
On the % scale 0 is the no-effect control and ±100 the full control effect.

Sequence of Thyrotropin receptor (Homo sapiens) (P16473 whole entry, looked up): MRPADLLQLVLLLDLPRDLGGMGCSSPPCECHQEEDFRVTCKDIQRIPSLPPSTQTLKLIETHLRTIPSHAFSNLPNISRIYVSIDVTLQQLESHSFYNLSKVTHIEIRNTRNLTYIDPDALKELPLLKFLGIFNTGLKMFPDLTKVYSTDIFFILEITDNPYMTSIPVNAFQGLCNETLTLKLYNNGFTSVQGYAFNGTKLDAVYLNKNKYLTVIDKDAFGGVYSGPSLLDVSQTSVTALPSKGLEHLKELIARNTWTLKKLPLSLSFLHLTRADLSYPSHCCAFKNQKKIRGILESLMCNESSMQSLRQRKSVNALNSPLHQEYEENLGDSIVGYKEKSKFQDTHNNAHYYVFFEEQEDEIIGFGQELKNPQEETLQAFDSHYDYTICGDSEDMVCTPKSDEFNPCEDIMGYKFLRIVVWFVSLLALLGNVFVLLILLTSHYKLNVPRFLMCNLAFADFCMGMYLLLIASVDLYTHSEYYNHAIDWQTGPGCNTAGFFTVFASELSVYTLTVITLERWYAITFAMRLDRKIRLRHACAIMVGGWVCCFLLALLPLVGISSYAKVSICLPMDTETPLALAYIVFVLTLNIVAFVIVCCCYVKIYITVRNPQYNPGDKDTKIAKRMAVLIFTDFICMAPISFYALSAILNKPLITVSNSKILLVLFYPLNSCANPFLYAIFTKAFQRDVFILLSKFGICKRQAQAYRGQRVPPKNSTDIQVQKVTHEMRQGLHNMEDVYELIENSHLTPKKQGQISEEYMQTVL

System in the first test: not listed separately
As to the kind of experiment: qHTS assay to identify small molecule agonists or antagonists of the thyroid stimulating hormone receptor (TSHR) signaling pathway - wild type cell line counter screen (AID 1259384). Particulars: HEK293 wild type, cAMP HTRF counter-screen; series mostly up to 92.4 µM; cAMP activity change: at the top concentration. The procedure, abridged: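 Counter screen in untransfected Hek293: compounds (15-point titration, triplicate) plus phosphodiesterase inhibitor Ro20-1724 added after 18 h plating; 30 min RT. Intracellular cAMP via competitive d2/cryptate immunoassay, 1 h incubation.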
A general note: qHTS replaces the single test concentration by a dilution series.
Regarding `Clc1ccc(C(c2ccc(Cl)cc2)C(Cl)Cl)cc1`, the Potency result is “inactive”.

Take `O=[N+]([O-])[O-].[Tl+]`: the “cAMP activity change” value is -0.208%.

Consider `CC#C[C@]1(O)CC[C@H]2[C@@H]3C[C@H](C)C4=CC(=O)CC[C@]4(C)[C@H]3CC[C@@]21C`, for which the “cAMP activity change” value was 2.6% [at 42.5 µM, hits give high values].

In the case of `CC1CCCC1`, the “cAMP activity change” value is -2.14%.

`C[C@@H]1CC2=CC(=O)CC[C@@H]2[C@H]2CC[C@@]3(C)[C@@H](CC[C@]3(C)O)[C@@H]21`: the “cAMP activity change” value is 1.17% [at 42.5 µM, hits give high values].

For `CCOC(=O)CCN(SN(C)C(=O)Oc1cccc2c1OC(C)(C)C2)C(C)C`, the “cAMP activity change” value is 1.03%.

Turning to `c1csc(-c2ccc(-c3cccs3)s2)c1`, the “cAMP activity change” value is -6.48%.

On to `CCc1cccc(C)c1N(C(=O)CCl)[C@@H](C)COC`, for which the “cAMP activity change” value was 1.46%.

`N#Cc1c[nH]cc1-c1cccc2c1OC(F)(F)O2`: the “cAMP activity change” value is 1.25%.

As for `O=c1c2ccccc2c(=O)c2c1cc(Cl)c1[nH]c3c([nH]c12)c(Cl)cc1c(=O)c2ccccc2c(=O)c13`, the “cAMP activity change” value is -0.942%.

As for `c1cc[n+]2c(c1)-c1cccc[n+]1CC2`, the “cAMP activity change” value is -1.47% [at 42.5 µM, hits give high values].

Take `CCN(CC)C(=S)S`: the Potency result was “inactive”.

Consider `ClC1=C(Cl)[C@]2(Cl)[C@H]3[C@H]([C@@H]4C=C[C@H]3C4)[C@@]1(Cl)C2(Cl)Cl`, for which the Potency result was “inactive”.

On to `Cc1ccccc1OP(=O)(Oc1ccccc1C)Oc1ccccc1C`, for which the “cAMP activity change” value was 0.528%.

As to `CCCCC(CC)COC(=O)c1ccccc1C(=O)OCC(CC)CCCC` (centres undefined), the “cAMP activity change” value is -4.97%.

As to `CSC(C)(C)/C=N/O`, the “cAMP activity change” value was 5.26%.

Consider `Fc1ccc(C(OCCN2CCN(CCCc3ccccc3)CC2)c2ccc(F)cc2)cc1`, for which the “cAMP activity change” value is 2.61% [at 42.5 µM, hits give high values].

Regarding `O=C1C[C@@H]2OCC=C3CN4CC[C@]56c7ccccc7N1[C@H]5[C@H]2[C@H]3C[C@H]46`, the “cAMP activity change” value was -1.03% [at 42.5 µM, hits give high values].

Take `c1ccc(N=NNc2ccccc2)cc1`: the Potency entry was “inactive”.

With `Cc1cccc(Cc2cnc[nH]2)c1C`, the “cAMP activity change” value is 1.3% [at 42.5 µM, hits give high values].

In the case of `C[C@]12C/C(=C/O)C(=O)C[C@@H]1CC[C@@H]1[C@@H]2CC[C@@]2(C)[C@H]1CC[C@]2(C)O`, the Potency result was “inactive”.

As for `CO/N=C(\C(=O)OC)c1ccccc1CO/N=C(\C)c1cccc(C(F)(F)F)c1`, the “cAMP activity change” value was 2.78%.

A further test concerns the target Thyrotropin receptor (Homo sapiens) (UniProt P16473). Description: qHTS assay to identify small molecule antagonists of the thyroid stimulating hormone receptor (TSHR) signaling pathway (AID 1259385). Further: nearly all actives have a fitted effect of over 20% in size. Further: potency means the concentration at half of the fitted maximal effect. To be noted: TSHR-HEK293 cAMP HTRF, TSH-stimulated antagonist mode; series mostly up to 92.4 µM; activity change, negative = inhibition: at the top concentration. In a few lines:
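Antagonist mode: compound-treated TSHR-expressing HEK293 cells were stimulated with 1.5 ng/mL TSH (final) in presence of Ro20-1724 for 30 min at RT. HTRF cAMP detection after 1 h; each compound tested at 15 concentrations, triplicate.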
Consider `Clc1ccc(C(c2ccc(Cl)cc2)C(Cl)Cl)cc1`, for which the Potency was 62.1 µM (active) and 61.1 µM (active).

On to `COP(=S)(OC)Oc1ccc([N+](=O)[O-])c(C)c1`, for which the “activity change, negative = inhibition” value was -4.39%.

On to `O=[N+]([O-])[O-].[Tl+]`, for which the “activity change, negative = inhibition” value was 0.216%.

Take `CC#C[C@]1(O)CC[C@H]2[C@@H]3C[C@H](C)C4=CC(=O)CC[C@]4(C)[C@H]3CC[C@@]21C`: the “activity change, negative = inhibition” value was -7.46% [at 42.5 µM].

For the molecule `CC1CCCC1`, the “activity change, negative = inhibition” value was -3.8%.

As for `CCOC(=O)CCN(SN(C)C(=O)Oc1cccc2c1OC(C)(C)C2)C(C)C`, the “activity change, negative = inhibition” value is -3.98%.

Take `c1csc(-c2ccc(-c3cccs3)s2)c1`: the “activity change, negative = inhibition” value was -3.88%.

Take `CN1C2CCC(C)(C)C1CC(OC(=O)C(O)(c1cccs1)c1cccs1)C2` (centres undefined): the “activity change, negative = inhibition” value was 1.79% [at 42.5 µM].

For the molecule `CCc1cccc(C)c1N(C(=O)CCl)[C@@H](C)COC`, the “activity change, negative = inhibition” value is -8.67%.

Turning to `N#Cc1c[nH]cc1-c1cccc2c1OC(F)(F)O2`, the “activity change, negative = inhibition” value was -3.72%.

Turning to `Oc1ccc(Cl)c(Cl)c1`, the “activity change, negative = inhibition” value was 2.5%.

As for `O=c1c2ccccc2c(=O)c2c1cc(Cl)c1[nH]c3c([nH]c12)c(Cl)cc1c(=O)c2ccccc2c(=O)c13`, the “activity change, negative = inhibition” value was -0.68%.

Regarding `c1cc[n+]2c(c1)-c1cccc[n+]1CC2`, the “activity change, negative = inhibition” value was 2.89% [at 42.5 µM].

As for `CCN(CC)C(=S)S`, the Potency entry is “inactive”.

For `ClC1=C(Cl)[C@]2(Cl)[C@H]3[C@H]([C@@H]4C=C[C@H]3C4)[C@@]1(Cl)C2(Cl)Cl`, the “activity change, negative = inhibition” value was 0.588%.

In the case of `Cc1ccccc1OP(=O)(Oc1ccccc1C)Oc1ccccc1C`, the “activity change, negative = inhibition” value is -5.99%.

For the molecule `CCCCC(CC)COC(=O)c1ccccc1C(=O)OCC(CC)CCCC` (centres undefined), the “activity change, negative = inhibition” value was 0.129%.

For `CSC(C)(C)/C=N/O`, the “activity change, negative = inhibition” value is 1.13%.

Turning to `O=C1C[C@@H]2OCC=C3CN4CC[C@]56c7ccccc7N1[C@H]5[C@H]2[C@H]3C[C@H]46`, the “activity change, negative = inhibition” value was 0.732% [at 42.5 µM].

Turning to `c1ccc(N=NNc2ccccc2)cc1`, the Potency entry was “inactive”.

With `Cc1cccc(Cc2cnc[nH]2)c1C`, the “activity change, negative = inhibition” value was 1.56% [at 42.5 µM].

With `C[C@]12C/C(=C/O)C(=O)C[C@@H]1CC[C@@H]1[C@@H]2CC[C@@]2(C)[C@H]1CC[C@]2(C)O`, the Potency result was “inactive”.

For the origin of these results see PubChem BioAssay (Tox21).
